Measurements from PubChem BioAssay AID1159580 (chemical genetic matrix, 2015).
The campaign covered roughly 5,500 compounds. About 2,000 (36%) were called active. Roughly 18% stayed inconclusive and do not appear here. Rule as the data show it: active = normalized growth mostly below about 0.91 (no sharp cut-off); inconclusive = no clear call, values can overlap the other calls; inactive = mostly above about 0.92. This is one part of the list.

Experiment: chemical genetic growth profiling, strain panel (AID 1159580);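 also: tested at 20 µM; growth read once vehicle control cultures reached saturation at 30 °C; 1 = growth at the plate median or of vehicle wells; lower values mean less growth of the strain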
Details: S. cerevisiae deletion strains, growth OD

Measured: normalized growth

COc1cc(/C=C/C(=O)/C=C(O)/C=C/c2ccc(O)c(OC)c2)ccc1O
inactive: locus YJR066W, strain TOR1, active compounds read low 0.828
active: locus YAL021C, strain ccr4, active compounds read low 0.0789 | locus YAL026C, strain drs2, active compounds read low 0.118 | locus YAL030W, strain snc1, active compounds read low 0.157 | locus YBL061C, strain skt5, active compounds read low 0.175 | locus YBR009C, strain hhf1, active compounds read low 0.149 | locus YBR023C, strain chs3, active compounds read low 0.172 | locus YBR171W, strain sec66, active compounds read low 0.132 | locus YBR231C, strain swc5, active compounds read low 0.091 | locus YBR279W, strain paf1, active compounds read low 0.307 | locus YCL011C, strain gbp2, active compounds read low 0.184 | locus YCL016C, strain dcc1, active compounds read low 0.4 | locus YCL061C, strain MRC1, active compounds read low 0.216 | locus YCL069W, strain vba3, active compounds read low 0.224 | locus YCR088W, strain abp1, active compounds read low 0.265 | locus YDL005C, strain med2, active compounds read low 0.089 | locus YDL040C, strain nat1, active compounds read low 0.0875 | locus YDR001C, strain nth1, active compounds read low 0.249 | locus YDR069C, strain doa4, active compounds read low 0.0822 | locus YDR137W, strain rgp1, active compounds read low 0.149 | locus YDR159W, strain sac3, active compounds read low 0.112 | locus YDR195W, strain ref2 0.156 | locus YDR297W, strain sur2, active compounds read low 0.187 | locus YDR334W, strain swr1, active compounds read low 0.109 | locus YDR335W, strain msn5, active compounds read low 0.0992 | locus YDR392W, strain spt3, active compounds read low 0.14 | locus YEL003W, strain gim4, active compounds read low 0.0989 | locus YEL037C, strain rad23, active compounds read low 0.155 | locus YEL061C, strain CIN8 (second series), active compounds read low 0.243 | locus YER015W, strain faa2, active compounds read low 0.119 | locus YER016W, strain bim1, active compounds read low 0.396 | locus YER111C, strain swi4, active compounds read low 0.094 | locus YER155C, strain BEM2 (second series), active compounds read low 0.242 | locus YFR010W, strain ubp6, active compounds read low 0.187 | locus YGL167C, strain pmr1, active compounds read low 0.177 | locus YGL173C, strain kem1, active compounds read low 0.107 | locus YGL227W, strain vid30, active compounds read low 0.507 | locus YGL240W, strain doc1, active compounds read low 0.399 | locus YGL253W, strain hxk2, active compounds read low 0.224 | locus YHR013C, strain ard1, active compounds read low 0.178 | locus YHR027C, strain rpn1, active compounds read low 0.0816 | locus YHR030C, strain SLT2, active compounds read low 0.653 | locus YHR079C, strain IRE1, active compounds read low 0.574 | locus YHR142W, strain chs7, active compounds read low 0.0884 | locus YJL092W, strain hpr5, active compounds read low 0.222 | locus YJL095W, strain BCK1 (second series), active compounds read low 0.0924 | locus YJL095W, strain BCK1, active compounds read low 0.546 | locus YJL115W, strain asf1, active compounds read low 0.313 | locus YJL129C, strain trk1, active compounds read low 0.108 | locus YJL154C, strain vps35, active compounds read low 0.251 | locus YJL164C, strain tpk1, active compounds read low 0.143 | locus YJL166W, strain qcr8, active compounds read low 0.0762 | locus YKL160W, strain elf1, active compounds read low 0.433 | locus YKR026C, strain gcn3, active compounds read low 0.229 | locus YKR091W, strain srl3, active compounds read low 0.304 | locus YLL001W, strain dnm1, active compounds read low 0.212 | locus YLL026W, active compounds read low 0.131 | locus YLL041C, strain sdh2, active compounds read low 0.0974 | locus YLR027C, strain aat2, active compounds read low 0.161 | locus YLR113W, strain HOG1, active compounds read low 0.227 | locus YLR221C, strain rsa3, active compounds read low 0.204 | locus YLR258W, strain gsy2, active compounds read low 0.17 | locus YLR262C, strain YPT6 (second series), active compounds read low 0.142 | locus YLR320W, strain mms22, active compounds read low 0.163 | locus YLR342W, strain FKS1, active compounds read low 0.173 | locus YLR357W, strain rsc2, active compounds read low 0.34 | locus YLR370C, strain arc18, active compounds read low 0.171 | locus YLR384C, strain iki3, active compounds read low 0.155 | locus YML120C, strain ndi1, active compounds read low 0.115 | locus YMR058W, strain fet3, active compounds read low 0.0838 | locus YMR125W, strain sto1, active compounds read low 0.16 | locus YMR129W, active compounds read low 0.276 | locus YMR205C, strain PFK2, active compounds read low 0.134 | locus YMR231W, strain pep5, active compounds read low 0.134 | locus YNL071W, strain lat1, active compounds read low 0.269 | locus YNL183C, strain NPR1, active compounds read low 0.761 | locus YNL209W, strain ssb2, active compounds read low 0.0983 | locus YNL248C, strain rpa49, active compounds read low 0.443 | locus YNL322C, strain KRE1 (second series), active compounds read low 0.16 | locus YNR049C, strain mso1, active compounds read low 0.175 | locus YOR001W, strain rrp6, active compounds read low 0.139 | locus YOR070C, strain gyp1, active compounds read low 0.416 | locus YOR080W, strain dia2, active compounds read low 0.0852 | locus YOR083W, strain WHI5, active compounds read low 0.203 | locus YOR106W, strain vam3, active compounds read low 0.0922 | locus YOR231W, strain MKK1, active compounds read low 0.575 | locus YOR265W, strain rbl2, active compounds read low 0.159 | locus YOR270C, strain vph1, active compounds read low 0.115 | locus YOR290C, strain snf2, active compounds read low 0.101 | locus YPL051W, strain arl3, active compounds read low 0.118 | locus YPL078C, strain atp4, active compounds read low 0.182 | locus YPL106C, strain sse1, active compounds read low 0.251 | locus YPL240C, strain hsp82, active compounds read low 0.294 | locus YPL256C, strain CLN2, active compounds read low 0.494
